One may read the AC50 as the concentration at which the activity in the assay is half-maximal.

Each structure is given as a SMILES string. About 4,000 (25%) of roughly 16,000 compounds were called active. Another 26% or so got no clear call; they are omitted. A selection follows. Values without a mark were called inactive. Calls follow the shape of the dose curve; as a rule, active = well fitted curve in the direction sought with a large enough effect; inconclusive = small, poorly fitted or top-dose-only effect, or effect the other way; inactive = no such curve, though single readings can be large or run the other way.
% is scaled to controls: 0 for no effect and ±100 for the full control effect.

The experiment deals with Cytochrome P450 2C9 (Homo sapiens) (UniProt P11712). The experiment can be described thus: Cytochrome panel assay with activity outcomes. The conditions noted are these: recombinant CYP, pro-luciferin dealkylation, luminescence, p450-cyp2c9; series mostly up to 57.1 µM; activity, negative = inhibition: at the top concentration.
Sequence of Cytochrome P450 2C9 (Homo sapiens) (P11712 whole entry, looked up): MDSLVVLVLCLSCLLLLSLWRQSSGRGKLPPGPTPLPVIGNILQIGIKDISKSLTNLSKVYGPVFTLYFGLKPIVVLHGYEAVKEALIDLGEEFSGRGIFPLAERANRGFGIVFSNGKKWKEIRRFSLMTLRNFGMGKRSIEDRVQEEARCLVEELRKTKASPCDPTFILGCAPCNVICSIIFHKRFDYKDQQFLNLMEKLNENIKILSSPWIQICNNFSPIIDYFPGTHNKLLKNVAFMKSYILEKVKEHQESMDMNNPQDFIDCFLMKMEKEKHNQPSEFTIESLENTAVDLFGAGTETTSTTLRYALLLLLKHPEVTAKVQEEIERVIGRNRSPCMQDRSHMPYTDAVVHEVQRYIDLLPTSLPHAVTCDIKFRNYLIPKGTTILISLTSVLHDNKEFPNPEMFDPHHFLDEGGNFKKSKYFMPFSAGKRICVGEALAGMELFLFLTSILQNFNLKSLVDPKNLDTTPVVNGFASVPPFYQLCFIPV
Take `Cc1ccccc1-c1nc(NC2CC2)c2ccccc2n1`: the activity, negative = inhibition was 3.04% [at 2.29 µM].
The same measure, in the same setting: for `CN(C)c1ccc(-c2cc(N(C)Cc3ccco3)ncn2)cc1` the value was -6.39% [at 2.29 µM].
Regarding `COCCN1CN=C(Nc2nc3ccccc3s2)NC1`, the “activity, negative = inhibition” value was -22.2%.
For `CNc1cc(N2CCCCCC2)ccc1[N+](=O)[O-]`, the AC50 was 6.31 µM (active).
Still for that read-out and setting: for `Cc1ccc(Nc2c([N+](=O)[O-])ccc3c2=NC2(CCCCC2)N=3)cc1` the value was 5.01 µM (active).
Take `Clc1ccc2c(c1)C(N1CCNCC1)=Nc1ccccc1O2`: the activity, negative = inhibition was -8.46% [at 25.6 µM].
In the case of `COc1ccccc1-c1ccc2ncnc(NCCN3CCOCC3)c2c1`, the activity, negative = inhibition was -10.8% [at 2.29 µM].
Still for that read-out and setting: under `c1nc(N2CCNCC2)c2cc(-c3ccc4c(c3)OCO4)ccc2n1` stands 14.4% [at 2.29 µM]; under `COc1ccc(NC(=O)N2CCCC3(CCN(C(=O)c4ccco4)CC3)C2)cc1`, -29.7%.
As to `CC(=O)NCCNc1nc(-c2ccc(C(=O)N(C)C)cc2)nc2ccccc12`, the activity, negative = inhibition was 6.97% [at 2.29 µM].
Same read-out and setting: for `COc1ccccc1CNc1ncncc1-c1cccc(NS(C)(=O)=O)c1` the value was -27.7% [at 2.29 µM]; for `O=C1[C@H]2[C@H]3[C@H](O)[C@H](O)C/C(=N/OCc4ccccc4)[C@@H]3CC[C@@H]2C(=O)N1Cc1ccc2c(c1)OCO2`, -27.6% [at 11.4 µM].
Turning to `O/N=C/c1cc(Cl)ccc1OCc1cccc2ccccc12`, the AC50 is 7.08 µM (active).
For `COC(=O)c1ccc(Oc2cc(C)nc(-n3nc(C)cc3C)n2)cc1`, the concentration at half-maximal activity (AC50) is 25.1 µM (active).
On to `NS(=O)(=O)c1cc2c(cc1Cl)N[C@@H](C(Cl)Cl)NS2(=O)=O`, for which the “activity, negative = inhibition” value was 15% [at 25.6 µM].
Still for that read-out and setting: under `N#Cc1cccc(-c2nc(Nc3ccccc3)c3ccccc3n2)c1` stands -3.27% [at 2.29 µM]; under `COc1cc([C@H](O)CO)ccc1O`, 4.28%; under `O=C(O)CCNc1ccccc1C(=O)O`, 14.2% [at 11.4 µM].
For `CCCC(=O)Nc1ccc2nc(SCC(=O)Nc3ccc(N4CCOCC4)c(Cl)c3)sc2c1`, the AC50 is 2.24 µM (active).
On the same count and under the same terms, under `CC(C)(C)[C@@]1(O)CCN2C[C@@H]3c4ccccc4CCc4cccc(c43)[C@@H]2C1` stands 1.58 µM (active).
Regarding `CCO[C@H]1O[C@@H]([C@H](COCc2ccccc2)OCc2ccccc2)[C@@H](OCc2ccccc2)[C@H]1O`, the AC50 is 10 µM (active).
In the case of `COc1ccccc1N1CCN(C[C@@H](O)COc2cccc3ccccc23)CC1`, the activity, negative = inhibition was 18.2% [at 25.6 µM].
Same read-out and setting: for `Cc1cccc(N2CCN(CC(=O)Nc3ccc(-n4cnnn4)cc3)CC2)c1C` the value was -11.3%.
Consider `COc1ccccc1NC(=O)C1=C(C)Nc2nnnn2C1c1cccc(Br)c1` (stereo not drawn), for which the AC50 is 14.1 µM (active).
For `CCOC(=O)c1sc(NS(=O)(=O)c2ccccc2)nc1C`, the AC50 was 1 µM (active).
Still for that read-out and setting: under `COc1ccc(NC(=O)/C(=C\c2cc(OC)c(OC)cc2[N+](=O)[O-])NC(=O)c2ccccc2)cc1` stands 7.94 µM (active).
For `Fc1ccc(Nc2ncncc2-c2ccoc2)cc1`, the activity, negative = inhibition was -24.6% [at 2.29 µM].
In the case of `O=C1[C@@H]2C=CC=CC2=NC(=S)N1CCN1CCC(=C(c2ccc(F)cc2)c2ccc(F)cc2)CC1`, the AC50 was 31.6 µM (active).
Still for that read-out and setting: under `O=C(Nc1cccc(F)c1)/C(=C\c1ccco1)NC(=O)c1cccs1` stands 31.6 µM (active).
Regarding `O=C1COC(c2ccccc2O)=NN1CCCN1CCCC1`, the activity, negative = inhibition is 2.77% [at 11.4 µM].
Turning to `Cc1ccc(/C=N/NC(=O)Cn2nccc2C)o1`, the “activity, negative = inhibition” value was -17.9%.
As to `COC(=O)C1=C(C)Nc2ncnn2C1c1cccnc1` (stereo not drawn), the “activity, negative = inhibition” value was -28.3%.
As for `CN(C)c1nccc(N(Cc2ccccc2)Cc2ccccc2)c1C#N`, the AC50 was 2.24 µM (active).
As for `COc1ccc(COC(=O)N/N=C2/C[C@@H](O)[C@@H](O)[C@@H]3[C@H]4C(=O)N(c5ccc(F)cc5F)C(=O)[C@@H]4CC[C@H]23)cc1`, the activity, negative = inhibition is -4.97% [at 11.4 µM].
Same read-out and setting: under `CCCN1C(=O)C(NC(C)=O)c2cc(OC)ccc21` (stereo not drawn) stands -24%; under `Cn1c(=O)c2[nH]c(CCC(=O)O)nc2n(C)c1=O`, 24.4% [at 11.4 µM].
For `CN(C)c1ncc2nc(-c3ccccc3)c(=O)n(C3CC3)c2n1`, the AC50 was 10 µM (active).
For `Cc1ccc(SCCCn2cnc3ccccc3c2=O)cc1`, the AC50 is 12.6 µM (active).
In the case of `Cc1cc(C)c(O)c(Cc2cccc(Cc3cc(C)cc(C)c3O)c2O)c1`, the activity, negative = inhibition was 11.7% [at 11.4 µM].
Same read-out and setting: for `O=C1Nc2ccccc2C1=Nc1cccc2ncccc12` the value was 17.9% [at 11.4 µM].
Still for that read-out and setting: under `CC(C)(C)c1cc2cccnc2n1Cc1ccccc1` stands 1.4%.
For `O=c1c(-c2ccccc2)c(O)c2cccc3c2n1CCC3`, the “activity, negative = inhibition” value was 27.1%.
With `OC[C@H]1O[C@H](n2cnc3c(NC4CCCC4)nc(Cl)nc32)[C@@H](O)[C@@H]1O`, the “activity, negative = inhibition” value is -9.28%.
Same read-out and setting: under `CO[C@@H]1COC(=O)CC=C[C@@H](C)[C@@H]2C=C[C@H](O)[C@@H](COC(=O)[C@H](C)NC(=O)CC=C[C@H]1C)O2` stands -4.45% [at 11.4 µM]; under `CN(Cc1cccc2ccccc12)Cc1cccc2ccccc12`, -23.2% [at 11.4 µM]; under `CN(Cc1ccco1)c1nc(-c2ccccc2C(F)(F)F)nc2ccccc12`, -1.38% [at 2.29 µM].
`Cc1cc(C)c(Cn2cnc(-c3ccc([N+](=O)[O-])cc3)c2)c(C)c1`: the half-maximal activity concentration (AC50) is 12.6 µM (active).
Take `COc1ccc(OC)c(Nc2nc(-c3sc(NC(=O)c4ccccc4)nc3C)cs2)c1`: the AC50 was 3.55 µM (active).
For `CCOC(=O)C(CC)(CC)C(=O)/C=C/c1ccc(Br)cc1`, the AC50 is 5.01 µM (active).
`Cc1ccc(-c2nnc(N(C)C(=O)c3cccnc3)s2)cc1`: the AC50 is 1.41 µM (active).
Regarding `O=c1cnc2cnc(Oc3ccccc3)nc2n1Cc1cccs1`, the AC50 was 25.1 µM (active).
The same measure, in the same setting: for `COC(=O)[C@H]1C[C@@H]1[C@H](NC(=O)OCc1ccccc1)c1ccccc1` the value was 15.8 µM (active).
For `N#CCCSC(=S)[C@H]1CCCC1=N`, the activity, negative = inhibition was -3.69% [at 11.4 µM].
The same measure, in the same setting: for `CN(C)C(=O)c1ccc(-c2cncnc2N2CCNCC2)cc1` the value was 7.11% [at 2.29 µM].
With `C=C1CC[C@H](O)C/C1=C/C=C1\CCC[C@]2(C)[C@H]1CC[C@H]2[C@@H](C)/C=C\[C@@H](C)C(C)C`, the “activity, negative = inhibition” value was -8.1% [at 25.6 µM].
Regarding `CCCC(C(=O)Nc1nccs1)c1ccccc1` (stereo not drawn), the AC50 was 12.6 µM (active).
Turning to `COc1cccc(C(=O)Nc2nc3c(s2)CN(C)CC3)c1`, the “activity, negative = inhibition” value was -22.5%.
As to `COc1cc(C(=O)N2CCC(NC(=O)C(Cc3ccc(C(C)C)cc3)NC(C)=O)CC2)cc(OC)c1OC` (stereo not drawn), the “activity, negative = inhibition” value was -6.93%.
Consider `COc1ccc(NC(=O)N2CCC3(CC2)CCN(C(=O)c2ccco2)CC3)cc1`, for which the “activity, negative = inhibition” value was -28.3%.
Same read-out and setting: for `N#Cc1cc2[nH]c(=O)c(=O)[nH]c2cc1[N+](=O)[O-]` the value was -4.14%; for `CN(C)c1ncnc2c1ncn2CCn1cnc2c(N(C)C)ncnc21`, -7.75% [at 11.4 µM].
For the compound `COc1ccccc1NC(=O)c1nc[nH]c1C(=O)Nc1ccccc1OC`, the “activity, negative = inhibition” value is -16.4%.
In the case of `CC(=O)Nc1nnc(SCc2ccc(F)cc2)s1`, the “activity, negative = inhibition” value is -26.3%.

(Values after PubChem BioAssay AID1851 (National Center for Advancing Translational Sciences (NCATS), 2009).)
